Screens from PubChem.
IDE exosite inh: exo-site inhibitors of human IDE, primary screen, biochemical, fluorescence anisotropy, probe displacement. purified IDE, FL-6b probe fluorescence polarization; hits give low values. Insulin-degrading enzyme (Homo sapiens), P14735. AID 1259349, 2017. 17,000 compounds, 6.3% hits. z-score at 20 µM;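 active = z-score of -3 or lower, meaning strong loss of probe binding signal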;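 also: His-tagged human IDE residues 42-1019 made in E. coli with 30 nM FL-6b probe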
Target sequence (P14735 42-1019 limits assumed): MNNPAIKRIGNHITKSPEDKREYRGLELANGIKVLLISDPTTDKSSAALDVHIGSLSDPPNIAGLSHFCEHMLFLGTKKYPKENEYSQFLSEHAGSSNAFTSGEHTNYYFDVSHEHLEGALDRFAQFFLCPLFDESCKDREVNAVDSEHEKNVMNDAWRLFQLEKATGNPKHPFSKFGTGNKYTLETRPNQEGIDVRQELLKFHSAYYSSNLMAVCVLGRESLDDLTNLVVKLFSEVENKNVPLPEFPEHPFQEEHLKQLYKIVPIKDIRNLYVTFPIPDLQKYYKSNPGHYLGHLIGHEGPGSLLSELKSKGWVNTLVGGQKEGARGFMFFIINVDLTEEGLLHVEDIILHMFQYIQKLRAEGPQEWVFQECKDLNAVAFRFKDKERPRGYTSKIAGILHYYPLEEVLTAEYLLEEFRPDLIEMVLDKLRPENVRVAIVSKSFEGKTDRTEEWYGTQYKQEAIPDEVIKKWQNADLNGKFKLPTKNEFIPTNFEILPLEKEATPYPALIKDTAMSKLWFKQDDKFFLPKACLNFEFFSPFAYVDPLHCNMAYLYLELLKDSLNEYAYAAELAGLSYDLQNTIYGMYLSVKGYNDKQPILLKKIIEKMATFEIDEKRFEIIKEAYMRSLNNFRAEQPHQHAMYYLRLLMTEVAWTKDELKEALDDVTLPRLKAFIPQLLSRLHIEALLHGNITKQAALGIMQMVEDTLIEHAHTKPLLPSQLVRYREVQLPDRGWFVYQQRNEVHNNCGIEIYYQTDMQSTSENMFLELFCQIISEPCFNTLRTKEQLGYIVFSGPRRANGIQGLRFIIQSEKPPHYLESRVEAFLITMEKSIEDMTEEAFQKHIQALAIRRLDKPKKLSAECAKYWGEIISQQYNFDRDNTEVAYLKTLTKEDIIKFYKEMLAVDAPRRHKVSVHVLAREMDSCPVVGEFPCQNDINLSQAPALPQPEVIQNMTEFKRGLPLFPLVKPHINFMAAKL
Active calls of the source: *; ! = repeats disagree. The full list was thinned out, with hits kept by preference.

SMILES	IDE exosite inh
Cn1cnc(S(=O)(=O)N2CCCCN3[C@@H](CO)[C@H](c4ccc(-c5cccc(F)c5)cc4)[C@@H]3C2)c1	2.1
CCCNC(=O)N1CC2(C1)[C@H](c1ccccc1)[C@@H](CO)N2CC1CCOCC1	1.1
CCc1cnc(N2[C@H](CO)[C@@H](c3ccc(C#Cc4ccccc4F)cc3)[C@@H]2C#N)s1	-0.23
O=C(C[C@@H]1CC[C@H]2[C@@H](COC[C@H](O)CN2C(=O)c2ccncc2)O1)NCc1cc(F)cc(F)c1	0.61
COc1ccc(C#Cc2ccc([C@@H]3[C@@H](CO)N4C(=O)CN(C(=O)C5CCOCC5)C[C@H]34)cc2)cc1	1.6
OC[C@H]1[C@H](c2ccc(C#Cc3ccccc3)cc2)[C@@H]2CN(CC3CCOCC3)CCCCN12	-3.6*
O=C(C1CCC1)N1CC(=O)N2[C@H](CO)[C@@H](c3ccc(C#CCc4ccccc4)cc3)[C@H]2C1	2.2
O=C(c1cccc(F)c1)N1CC(=O)N2[C@@H](CO)[C@@H](c3ccc(C4=CCCC4)cc3)[C@@H]2C1	4.7
O=C(C1CCCCC1)N1CC(=O)N2[C@H](C1)[C@@H](c1ccc(C#CCc3ccccc3)cc1)[C@@H]2CO	1.7
CC(C)[C@@H]1C/C=C\C[C@@H](c2ccc(F)cc2)NC(=O)[C@H](C)CC(=O)N1	1
O=C(Nc1ccccc1F)N1CCCCN2[C@H](C1)[C@@H](c1ccc(C#Cc3cccnc3)cc1)[C@@H]2CO	-5.1*
COc1cccc(-c2ccc([C@H]3[C@@H](CO)N4CCCCN(Cc5cncnc5)C[C@@H]34)cc2)c1	-2.7
CN1CCCCN2[C@H](CO)[C@H](c3ccc(-c4ccc(F)cc4)cc3)[C@H]2C1	0.4
O=C(CC1CC1)N1CC(=O)N2[C@H](CO)[C@@H](c3ccc(-c4ccccc4)cc3)[C@@H]2C1	-5.8*
CCS(=O)(=O)N1CCCCN2[C@H](CO)[C@H](c3ccc(-c4ccccc4F)cc3)[C@@H]2C1	1.2
CO[C@H]1CN(C)C(=O)c2cc(NC(=O)C3CC3)ccc2OC[C@H](C)N(Cc2cc(F)ccc2F)C[C@@H]1C	0.3
CC(=O)N1CC(=O)N2[C@H](CO)[C@@H](c3ccc(-c4ccccc4)cc3)[C@H]2C1	5.3
O=C(CC1CC1)N1CC(=O)N2[C@@H](CO)[C@H](c3ccc(/C=C/c4ccccc4)cc3)[C@@H]2C1	-5*
O=C(C1CCCCC1)N1CC(=O)N2[C@H](CO)[C@@H](c3ccc(C#CCc4ccccc4)cc3)[C@@H]2C1	-2.7
CN1c2ccc(Br)cc2[C@H]2[C@H](CCN2C(=O)C2CCC2)[C@@H]1CO	0.04
CC(C)CC#Cc1ccc([C@@H]2[C@H](CO)N3C(=O)CN(C(=O)c4ccccn4)C[C@@H]23)cc1	0.074
COCC(=O)N1CC(=O)N2[C@H](CO)[C@H](c3ccc(C#CCc4ccccc4)cc3)[C@H]2C1	-2.9
COc1ccc(C#Cc2ccc([C@@H]3[C@@H](CO)N4C(=O)CN(C(=O)Nc5ccccc5F)C[C@H]34)cc2)cc1	2.2
Cc1ccc(S(=O)(=O)Nc2ccc3c(c2)C(=O)N(C)[C@@H]2CC[C@H](CC(=O)NCCc4ccncc4)O[C@H]2CO3)cc1	-0.62
CC(C)[C@@H]1CCc2cnnn2COC[C@@H](Cc2ccccc2)NC1=O	-0.47
SMILES	IDE exosite inh
CCCNC(=O)N1CCC2(CC1)CN(C(=O)COC)[C@H](CO)c1[nH]c3cc(OC)ccc3c12	-0.62
C[C@H]1CC(=O)NCC/C=C\C[C@H](c2cccc(Cl)c2)NC1=O	-1
O=C(C1CCC1)N1CC(=O)N2[C@H](CO)[C@@H](c3ccc(C#Cc4cccc(F)c4)cc3)[C@H]2C1	-6.9*
CN1C(=O)c2cc(NS(C)(=O)=O)ccc2OC[C@@H]2O[C@H](CC(=O)NCc3ccccc3)CC[C@@H]21	-2.5
CN1CCCCN2[C@H](CO)[C@H](c3ccc(/C=C/c4ccccc4)cc3)[C@H]2C1	-3
COc1cccc(NC(=O)C[C@@H]2CC[C@@H]3[C@H](COc4ccc(NS(=O)(=O)c5cccc(F)c5)cc4C(=O)N3C)O2)c1	-1
O=C(c1cnccn1)N1CC(=O)N2[C@H](C1)[C@@H](c1ccc(-c3ccc(F)cc3)cc1)[C@@H]2CO	4.4
COc1ccccc1-c1ccc([C@@H]2[C@@H](C#N)N(C(=O)C3CC3)[C@H]2CO)cc1	-11*
O=C(Nc1ccccc1F)N1CCCCN2[C@H](CO)[C@H](c3ccc(C#Cc4ccccc4)cc3)[C@H]2C1	-2
CCC(=O)N1CCCCN2[C@@H](CO)[C@@H](c3ccc(-c4ccc(F)cc4)cc3)[C@@H]2C1	0.52
Cc1cccc(-c2ccc([C@H]3[C@@H](CO)N4C(=O)CN(C(=O)c5cccnc5)C[C@@H]34)cc2)c1	-8.6*
O=C(CC1CC1)N1CC(=O)N2[C@H](C1)[C@@H](c1ccc(/C=C/c3ccccc3)cc1)[C@@H]2CO	-2
O=C(C1CCC1)N1CC(=O)N2[C@H](CO)[C@@H](c3ccc(-c4cccnc4)cc3)[C@H]2C1	1.7
C[C@H]1CN([C@@H](C)CO)C(=O)c2ccccc2-c2ccccc2CO[C@@H]1CN(C)S(=O)(=O)c1ccc([N+](=O)[O-])cc1	1
COc1ccc(-c2ccc([C@@H]3[C@@H](CO)N4C(=O)CN(C(=O)Cc5ccccn5)C[C@H]34)cc2)cc1	1.1
COc1ccccc1C#Cc1ccc([C@@H]2[C@H]3CN(S(C)(=O)=O)CCCCN3[C@H]2CO)cc1	-12*
CN(C)C(=O)c1cccc(-c2ccc([C@H]3[C@H](CO)N4C(=O)CN(C(=O)C5CCC5)C[C@@H]34)cc2)c1	0.83
CN(C)C(=O)c1ccc(-c2ccc(C3[C@@H]4CN(C(=O)c5ccccn5)C[C@H]3N4)cc2)cc1 (stereo not given in full)	1.1
CCC(=O)N1C[C@@H](C)[C@H](OC)CN(C)C(=O)c2cc(NC(=O)Nc3ccc(Cl)cc3)ccc2OC[C@@H]1C	0.15
CN(C)C(=O)c1cccc(-c2ccc([C@@H]3[C@H](CO)N4C(=O)CN(C(=O)C5CCC5)C[C@@H]34)cc2)c1	0.25
CC(C)(O)C#Cc1ccc([C@@H]2[C@H]3CN(S(C)(=O)=O)CCCCN3[C@H]2CO)cc1	-0.9
O=C(c1ccc(F)cc1)N1CCCCN2[C@@H](CO)[C@H](c3ccc(/C=C/c4ccccc4)cc3)[C@@H]2C1	-3.4*
CC(=O)N1CCCCN2[C@H](CO)[C@H](c3ccc(-c4ccncc4)cc3)[C@@H]2C1	1.2
CCCC#Cc1ccc([C@@H]2[C@H](CO)N3C(=O)CN(C(=O)c4ccccn4)C[C@@H]23)cc1	-3.2*
Cc1noc(C)c1S(=O)(=O)Nc1ccc2c(c1)C(=O)N([C@H](C)CO)C[C@H](C)[C@@H](CN(C)C(=O)Nc1cccc3ccccc13)OCCCC[C@H](C)O2	0.0042
CCN(C[C@H]1N[C@H](CO)[C@@H]1c1ccc(-c2ccccc2)cc1)C(=O)COC	1.2
N#Cc1ccc(-c2ccc(C3[C@@H]4CN(C(=O)c5ccncc5)C[C@H]3N4)cc2)cc1 (stereo not given in full)	-0.56
CCCNC(=O)N1CC(=O)N2[C@@H](CO)[C@H](c3ccc(C#Cc4ccccc4)cc3)[C@@H]2C1	-11*
COc1cccc(NC(=O)N2CC(=O)N3[C@@H](CO)[C@H](c4ccc(C5=CCCC5)cc4)[C@@H]3C2)c1	3.1
